Results published in PubChem BioAssay (Tox21).
Inconclusive results are not listed. Where a call stands in place of a potency, no number is given. Unmarked numbers belong to inactive results. The source made the active and inactive calls. The call rests on the fitted dose curve.

Experiment: qHTS assay to identify small molecule agonists of the AP-1 signaling pathway - cell viability counter screen (AID 1159525); further: nearly all actives have a fitted effect of over 55% in size
Settings: ME-180 (cervical carcinoma) AP-1-bla cells viability, ATP luminescence, 5 h; series mostly up to 76.8 µM
Excerpt: National Center for Advancing Translational Sciences [NCATS]
NIH Chemical Genomics Center [NCGC]
U.S. Environmental Protection Agency [EPA]
National Institutes of Environmental Health Sciences [NIEHS]
National Toxicology Program [NTP]
U.S. Food and Drug Administration [FDA]
Activator protein-1 (AP-1), a transcription factor, plays an important role in tumor genesis by regulating genes involved in cell proliferation, differentiation, apoptosis, and angiogenesis. AP-1 activity is induced by a complex network of signaling pathways that involves extracellular signals, such as growth factors. The AP-1 protein complex formed from c-Fos and c-Jun binding to the AP-1 response element results in transcriptional activation of genes containing such elements within their promoter.
Low molecular weight molecules have been discovered and developed to modulate various components of these signaling pathways, for example, MAP kinase inhibitors. However, many points of pathway modulation remain untested due to the lack of chemical probes making this signaling locus of general interest.
Using a beta-lactamase reporter-gene under control of the AP-1 response element, a cell-based assay [CellSensor(TM) AP-1-bla ME-180 developed by Invitrogen Corp.] was used to measure EGF-induced signaling. The Tox21 10K library compounds were measured for their ability to positively modulate the action of EC50 EGF on reporter gene activity. Compounds were screened in a 15-pt titration series in 1536-well format. The cytotoxicity of the Tox21 compound library against this cell line was tested in parallel by measuring the intra cellular ATP content in the same wells.
Tox21 Assay Protocol Summary:
2500 cells/5uL in Opti-MEM medium containing 0.5% dialyzed FBS, 0.1 mM NEAA, 1 mM sodium pyruvate and 10 mM HEPES was dispensed into 1536-well black wall/clear bottom plates using a Multidrop dispenser and cells were cultured at 37 degrees Celsius overnight. Next day 23 nL of compounds dissolved in DMSO, positive controls or DMSO were delivered to each well using a pin tool. The plates were incubated at 37 degrees Celsius for 5 hours. 1 uL of LiveBLAzerTM B/G FRET substrate (Solution A+B+C+D) was added to each well using a Flying Reagent Dispenser. After incubated at room temperature for 2.5 hours the plates were measured on an EnVision plate reader at Excitation 405nm, Emission1=460nm and Emission 2=530nm. The %Activity was determined from the ratio of 460nm/530nm.
After the plates were read for Beta-Lactamase assay on Envision; 3 ul Cell Titer Glo (Promega) was added to measure the cytotoxicity and the plates were then incubated at RT in dark for 30 min. The luminescence was read on ViewLux (Perkin Elmer, Shelton, CT) using 6 sec exposure. ViewLux data was expressed as relative luminescence units.
For primary data analysis, raw plate reads for each titration point were first normalized relative to […] EGF control (100%) and DMSO only wells (basal, 0%).
For primary data analysis for viability assay, raw plate reads for each titration point were first normalized Tetra n-octyl ammonium bromide control (-100%) and DMSO (control, 100%).

Row | SMILES | Potency | viability change, negative = cytotoxic
1 | O=C=Nc1ccc(Cl)c(Cl)c1 | inactive | 
2 | Cc1ccccc1N=C(N)Nc1ccccc1C | inactive | 
3 | CCCCOc1ccc(OCCCN2CCOCC2)cc1 | inactive | 
4 | CCOC(=O)c1ccc(O)c(O)c1 | inactive | 
5 | CCCCCCCC/C=C\CCCCCCCCCCCC(=O)O | inactive | 
6 | CC(O)c1ccccc1 (stereo not given) | inactive | 
7 | Brc1cc(Br)c(Oc2cc(Br)c(Br)cc2Br)cc1Br | inactive | 
8 | CC(CC1c2ccccc2CCc2ccccc21)CN(C)C (stereo not given) | inactive | 
9 | Clc1cc(Cl)nc(Cl)n1 | inactive | 
10 | C1C[C@@H]2[C@H]3CC[C@H](C3)[C@@H]2C1 | inactive | 
11 | CC(C)=CC(=O)C=C(C)C | inactive | 
12 | CC(C)C=O | inactive | 
13 | CN1CCCC(CC2c3ccccc3Sc3ccccc32)C1 (stereo not given) | inactive | 
14 | CC(C)=CCC/C(C)=C/CC/C(C)=C/C(=O)OCC(=O)[C@@]1(O)CC[C@H]2[C@@H]3CCC4=CC(=O)C=C[C@]4(C)[C@H]3[C@@H](O)C[C@@]21C | inactive | 
15 | CN(C)CCC=C1c2ccccc2C=Cc2ccccc21 | inactive | 
16 | CCOC(=O)OC(C)OC(=O)[C@@H]1N2C(=O)[C@@H](NC(=O)[C@H](N)c3ccccc3)[C@H]2SC1(C)C (stereo not given in full) | inactive | 
17 | O[C@@H]1CO[C@H]2[C@@H]1OC[C@@H]2O | inactive | 
18 | CCCCCC[C@@H](O)C/C=C\CCCCCCCC(=O)O | inactive | 
19 | CC(=O)[C@H]1[C@H](C#N)C[C@H]2[C@@H]3CC=C4C[C@@H](O)CC[C@]4(C)[C@H]3CC[C@@]21C | inactive | 
20 | CC[N+](CC)(CCNC(=O)C(=O)NCC[N+](CC)(CC)Cc1ccccc1Cl)Cc1ccccc1Cl | inactive | 

Row | SMILES | Potency | viability change, negative = cytotoxic
21 | CN1CC(=O)N2[C@H](c3ccc4c(c3)OCO4)c3[nH]c4ccccc4c3C[C@@H]2C1=O | inactive | 
22 | C=C1c2cccc(O)c2C(O)=C2C(=O)[C@]3(O)C(O)=C(C(N)=O)C(=O)[C@@H](N(C)C)[C@@H]3[C@@H](O)[C@H]12 | inactive | 
23 | CCCCCCCCN | inactive | 
24 | CCCCN(CCCC)C(C(N)=O)c1ccc(OC)cc1 (stereo not given) | inactive | 
25 | CCC(=O)OC | inactive | 
26 | CC(C)=CCC/C(C)=C/CC/C(C)=C/CCC(=O)OC/C=C(\C)CCC=C(C)C | inactive | 
27 | CCOc1ccccc1O[C@H](c1ccccc1)[C@H]1CNCCO1 | inactive | 
28 | Cc1ccco1 | inactive | 
29 | CC(CN(C)C)C(C)(O)Cc1ccc(Cl)cc1 (stereo not given) | inactive | 
30 | c1csc(SSc2cccs2)c1 | inactive | 
31 | FC(F)(F)c1ccccc1Cl | inactive | 
32 | O=C1c2ccccc2C(=O)c2c(O)c(O)cc(O)c21 | inactive | 
33 | Cc1[nH]cnc1CN1CCc2c(c3ccccc3n2C)C1=O | inactive | 
34 | O=C1c2ccccc2C(=O)C1(O)O | inactive | 
35 | Cc1cc(=O)c2c(O)c3c(O)cc(=O)c4c3c3c(cc(O)c1c23)C(C)(C)C=4O |  | 5.76% [at 15.8 µM]
36 | CC1=Nc2ccc3ccccc3c2C1(C)C | inactive | 
37 | CCCCN1CCCC1C(=O)Nc1c(C)cc(C)cc1C (stereo not given) | inactive | 
38 | CCOC(=O)/C=C/C(=O)OCC | inactive | 
39 | COC(=O)CS | inactive | 
40 | Cc1cc(C)c(N)cc1C | inactive | 
